# PubChem BioAssay AID2676 (National Center for Advancing Translational Sciences (NCATS), 2010)
# Out of some 370,000 compounds screened, about 1,100 (0.3%) were called active. A call without a number means that no potency is given here. Another 1% or so got no clear call; they are omitted. Calls follow the shape of the dose curve; as a rule, active = well fitted activation curve with a large enough effect; inconclusive = small, poorly fitted or top-dose-only effect; inactive = flat fitted curve, though single readings scatter. This excerpt belongs to a sample that is enriched for actives.
# Target: Relaxin receptor 1 (Homo sapiens) (UniProt Q9HBX9)
# Sequence (Q9HBX9 whole entry, looked up): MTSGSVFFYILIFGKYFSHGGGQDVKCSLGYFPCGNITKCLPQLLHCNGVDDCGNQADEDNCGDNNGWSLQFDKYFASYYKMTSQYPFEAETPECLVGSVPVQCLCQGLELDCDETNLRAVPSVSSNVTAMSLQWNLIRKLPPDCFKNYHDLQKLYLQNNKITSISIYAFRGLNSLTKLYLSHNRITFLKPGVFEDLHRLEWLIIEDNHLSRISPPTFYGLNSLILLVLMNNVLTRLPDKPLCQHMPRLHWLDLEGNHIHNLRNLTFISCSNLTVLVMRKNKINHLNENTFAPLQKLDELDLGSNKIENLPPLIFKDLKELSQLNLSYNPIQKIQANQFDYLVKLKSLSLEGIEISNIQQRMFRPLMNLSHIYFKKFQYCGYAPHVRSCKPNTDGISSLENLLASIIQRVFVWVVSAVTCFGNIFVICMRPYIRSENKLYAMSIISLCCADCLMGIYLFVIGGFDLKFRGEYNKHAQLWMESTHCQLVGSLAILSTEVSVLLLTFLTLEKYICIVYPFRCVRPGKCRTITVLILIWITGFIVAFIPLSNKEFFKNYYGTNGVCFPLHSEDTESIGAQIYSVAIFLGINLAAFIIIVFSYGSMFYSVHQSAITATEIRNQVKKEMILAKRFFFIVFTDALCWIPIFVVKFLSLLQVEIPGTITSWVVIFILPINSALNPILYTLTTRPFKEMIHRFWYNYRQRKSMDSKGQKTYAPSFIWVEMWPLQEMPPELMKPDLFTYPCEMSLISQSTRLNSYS
# Assay: qHTS Assay for Agonists of the Relaxin Receptor RXFP1; also: nearly all actives have a fitted effect of over 60% in size
# Conditions: HEK293T-RXFP1 cAMP TR-FRET, 30 min; series mostly up to 57.5 µM
# Text: NIH Chemical Genomics Center [NCGC] NIH Molecular Libraries Probe Production Centers Network [MLPCN] MLPCN Grant: R03 MH085705-01A1 Assay Submitter (PI): Alexander Agoulnik NCGC Assay Overview: The relaxin hormone is involved in the variety of biological functions in normal tissues and diseases. The role of relaxin is well-established in female reproduction and parturition, mammary gland and endometrial development, maintenance of myometrial quiescence during pregnancy. Relaxin signaling through its G protein-coupled receptor (GPCR) RXFP1 results in ECM remodeling through regulation of collagen deposition, cell invasiveness, proliferation and overall tissue homeostasis. […] Recombinant human relaxin (rhRlx) is currently being tested in clinical trials as a protective agent in congestive heart failure, in treating severe preeclampsia, and as an anti-fibrotic agent in systemic sclerosis. Upon relaxin binding RXFP1 activation leads to the activation of adenylate cyclase (AC) via Gs. cAMP will activate PKA, which phosphorylates many signaling proteins. Thus, detection of cAMP increase is an easy and reliable indication of relaxin receptor activation. To screen for agonists of the relaxin receptor, a HEK293T cell line stably transfected with RXFP1 was used. RXFP1 activation was assayed by changes in cAMP levels as detected with a time-resolved fluorescence energy transfer (TR-FRET) cAMP detection kit.
# NCGC Assay Protocol Summary: This is a cell-based assay for cAMP second messenger response to screen for agonists of the RXFP1 receptor. The assay was conducted in the presence of a PDE4 inhibitor (Ro 20174). The cells were lysed and the cAMP levels were measured with a TR-FRET cAMP kit. Presence of cAMP in the cell lysate disrupts binding between the cryptate-labeled anti-cAMP and d2-labeled cAMP pair, leading to a decrease in the TR-FRET signal. Data were normalized to the controls for basal activity (buffer only) and 100% activity (29 nM porcine relaxin). The EC50 values were determined from concentration-response data modeled with the standard Hill equation 1536-well assay protocol for the HEK293 RXFP1 cAMP assay: (1) Add 3 ul HEK293 RXFP1 cell culture. 2000 cells/well in DMEM/F12, 10% FBS, 1x Pen/Strep (dispensed offline with MultiDrop Combi). (2) Incubate 16-24 hr at 37C, 5% CO2. (3) Add 1 ul 400uM Ro20174 in DPBS, 0.05% BSA, 0.005% Tween 20. (3) Add 23 nl compounds in DMSO solution. Final concentration was 0.5 - 58 uM. (4) Incubate 30 min at 37C, 5% CO2. (5) Add 1 ul cAMP-d2 in lysis buffer (HTRF cAMP HiRange kit, CisBio). (6) Add 1 ul anti-cAMP antibody-cryptate in lysis buffer (HTRF cAMP HiRange kit, CisBio). (7) Incubate 30 min at room temperature. (6) Detect the assay plate in a ViewLux plate reader (PerkinElmer) with Ex=320 nm, Em1=615 nm and Em2=665 nm. Keywords: relaxin, RXFP1, RXFP2, G-protein coupled receptor, cAMP, agonist, high throughput screening, MLSMR, MLSCN, NIH Roadmap, qHTS and NCGC
# Potency is read from the fitted curve at half-maximal effect.
row,SMILES,Potency
1,COc1cccc(C(=O)Nc2nnc(S(=O)(=O)N(C)c3ccccc3)s2)c1,inactive
2,COc1ccc(S(=O)(=O)NCC(c2ccc(N(C)C)cc2)N2CCCC2)cc1 (stereo not drawn),inactive
3,O=C(COc1ccc(Cl)cc1)Nc1ccccc1OCc1cc(=O)n2ccccc2n1,inactive
4,CCN(CC)S(=O)(=O)c1ccc(C(=O)N=c2sc3cccc(OC)c3n2C)cc1,inactive
5,COc1ccc(-c2cn3c(n2)sc2cc(C(=O)Nc4ccc(F)cc4)ccc23)cc1,inactive
6,CCOC(=O)c1ccc(NC(=O)CSc2nc3c([nH]c4ccccc43)c(=O)n2C)cc1,inactive
7,CCOC(=O)c1c(C)[nH]c(CCC(=O)NCCCN2CCN(c3cccc(Cl)c3)CC2)c1C,inactive
8,CC(C)CCSc1ncnc2c1oc1nc3c(cc12)COC(C)(C)C3,inactive
9,CCCC(=O)N1CCN(c2nc3c(OC)ccc(C)c3s2)CC1,inactive
10,Cc1nnc(SCc2cccc(Cl)c2)n(N)c1=O,inactive
11,CC1Cc2cc(S(=O)(=O)CCC(=O)Nc3ccc(F)c(Cl)c3)ccc2N1C(=O)C1CC1 (stereo not drawn),inactive
12,Fc1ccc(-c2nn(-c3ccccc3Cl)c3c2cnc2ccccc23)cc1,inactive
13,Cc1ccc(S(=O)(=O)N(Cc2nc(-c3ccc(Cl)cc3)no2)C2CCCCC2)cc1,inactive
14,Cc1ccc(Cl)cc1N1CCN(S(=O)(=O)c2cc3[nH]c(=O)c(=O)[nH]c3cc2C)CC1,inactive
15,COc1ccc2c(c1)c(=O)c(C(=O)c1ccccc1)cn2CC(=O)Nc1ccc2c(c1)OCCO2,inactive
16,CCOc1ccc(C2C(=O)N(C3CCCCC3)CC(=O)N2CCC2=CCCCC2)cc1OC (stereo not drawn),inactive
17,COc1ccc(CCNC(=O)CCCCn2c(=O)c3ccccc3n(Cc3ccccc3C)c2=O)cc1OC,inactive
18,O=C(CSc1nccn1-c1ccc(F)cc1)Nc1cccc2ccccc12,inactive
19,CCc1ccc(NC(=O)CN2CCSc3ccc(S(=O)(=O)N4CCCC4)cc32)cc1,inactive
20,CCCn1c(=N)n(CC(O)COc2ccccc2OC)c2ccccc21 (stereo not drawn),inactive
21,Cc1c(C)n(Cc2ccc(Cl)cc2)c2ccc(C(=O)NCCc3ccc(S(N)(=O)=O)cc3)cc12,inactive
22,CCOC(=O)c1sc(=NC(=O)c2ccc(Br)cc2)n(C)c1C,17.8 µM (active)
23,CCN1CCN(Cc2c(O)ccc3oc(C)c(C(=O)Nc4ccc(C)cc4C)c23)CC1,inactive
24,CCCCC(=O)Nc1nnc(S(=O)(=O)N(C)Cc2ccco2)s1,inactive
25,Cc1cccc(N2CCN(C(=O)CCn3c(=O)c4cccn4c4cccnc43)CC2C)c1 (stereo not drawn),inactive
26,CCN(CC)c1ccc(C2C(C(N)=O)=C(C)Nc3nc(SCc4ccccc4)nn32)cc1 (stereo not drawn),inactive
27,Fc1ccc(Nc2nc(SCc3ccccc3Cl)nc3ccccc23)cc1,inactive

row,SMILES,Potency
1,COc1cccc(CNC(=O)Cn2ncn3c(cc4ccccc43)c2=O)c1,inactive
2,CCCCNC(=O)CSc1nc2cc3c(cc2c(=O)n1CCCCCC(=O)NCc1ccc2c(c1)OCO2)OCO3,inactive
3,CCCn1c(NCc2ccccc2F)nc2ccccc21,inactive
4,CC(=O)N1CCCc2ccc(NS(=O)(=O)c3ccc(F)cc3F)cc21,inactive
5,CCC(=O)Nc1ccccc1-c1nc2ccccc2n(CC(=O)Nc2ccc(C)c(C)c2)c1=O,inactive
6,CCOc1cccc2sc(N3CCN(C(=O)C4CC4)CC3)nc12,inactive
7,COc1ccc(Cn2ccnc2SCC(=O)Nc2ccc3c(c2)OCO3)cc1,inactive
8,COc1ccc(C2=NC3(CCCCC3)N(CC(=O)Nc3ccc(C(C)C)cc3)C2=O)cc1,inactive
9,O=C(Nc1ccc2nc(SCC(=O)N3CCCc4ccccc43)sc2c1)c1ccc(Cl)cc1,inactive
10,CCOc1ccccc1C(=O)Nc1ccc2c(c1)N(C)C(=O)c1ccccc1S2,inactive
11,Cc1ccc(NC(=O)CCCn2c(=O)c3cccn3c3ccccc32)cc1Cl,inactive
12,CCCC(=O)Nc1ncnc2c1ncn2[C@@H]1O[C@@H]2OP(=O)(O)OC[C@H]2[C@H]1OC(=O)CCC,0.631 µM (active)
13,CC(C)c1ccc(NC(=O)c2ccc(Cn3nc(N4CCN(c5ccccc5)CC4)ccc3=O)o2)cc1,inactive
14,FC(F)(F)c1cc(Nc2nc3ccccc3c3nncn23)ccc1Cl,inactive
15,CCCSc1ncc(Cl)c(C(=O)Nc2c(C(=O)Nc3ccccc3)oc3ccccc23)n1,inactive
16,COc1ccccc1/C=C/c1nc(C#N)c(NC(C)c2ccccc2)o1 (stereo not drawn),inactive
17,O=c1cc(-c2ccccc2)n2c(SCc3ccccc3)nnc2[nH]1,inactive
18,CCC(C)Nc1oc(-c2ccc(COc3ccc(Cl)cc3)o2)nc1C#N (stereo not drawn),inactive
19,Cc1ccc(CNC(=O)CCc2c(C)nc3nc(CNC(=O)OC(C)(C)C)nn3c2C)cc1,inactive
20,Cc1cc2c(cc3c(SCc4cccc(Cl)c4)nnc(C)n32)o1,22.4 µM (active)
21,CC(=O)Nc1cccc(NC(=O)CSc2nccn2Cc2ccc3c(c2)OCO3)c1,inactive
22,O=C(Nc1ccccc1Br)c1cc(CN2CCCC2)on1,inactive
23,NS(=O)(=O)c1ccc(CCNC(=O)CCCCCn2c(=O)[nH]c3ccccc3c2=O)cc1,inactive
24,O=C(CN1CCN(Cc2ccc(Cl)cc2)C1=O)NCc1ccc(F)cc1,inactive
25,COc1ccc(NC(=O)CCc2nnc3n(CC(C)C)c(=O)c4ccccc4n23)cc1OC,inactive
26,COc1ccc(CNC(=O)CSc2n[nH]c(-c3ccc(F)cc3)n2)cc1,inactive
